Bioassay records (PubChem BioAssay)
M1 antagonist: blocks the rat M1 muscarinic receptor response to acetylcholine. 3.4% of 64,000 active. B-score at 10 µM. CHO-M1 cells, Fluo-4 calcium, ACh EC80 antagonist mode; active compounds read low. AID 628;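 active means calcium fluorescence response, raw or row-and-column corrected B-score, differing from the plate sample mean either way at a set confidence level, mostly lower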
Target sequence (P08482 whole entry, looked up): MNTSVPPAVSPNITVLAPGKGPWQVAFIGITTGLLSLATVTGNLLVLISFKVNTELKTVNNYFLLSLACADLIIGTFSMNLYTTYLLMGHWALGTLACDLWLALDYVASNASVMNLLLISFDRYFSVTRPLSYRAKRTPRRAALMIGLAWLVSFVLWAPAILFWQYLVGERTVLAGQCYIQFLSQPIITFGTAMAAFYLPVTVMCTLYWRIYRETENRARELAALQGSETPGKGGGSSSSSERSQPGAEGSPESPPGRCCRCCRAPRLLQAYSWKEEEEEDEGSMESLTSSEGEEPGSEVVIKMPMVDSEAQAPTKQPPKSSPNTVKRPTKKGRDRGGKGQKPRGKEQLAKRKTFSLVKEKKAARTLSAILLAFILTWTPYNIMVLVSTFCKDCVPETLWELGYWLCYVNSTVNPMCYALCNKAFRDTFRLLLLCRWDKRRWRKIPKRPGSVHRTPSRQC
Her2 expr inh: inhibitors of human Her2 kinase expression; AID 645; 0.69% of 65,000 active; HER2 level % of control, % at 10 µM; SKBR-3 HER2 protein level, AlphaScreen, 18-24 h; active compounds read low; P04626;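 active means HER2 level under 5% of the carrier-only control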;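 further: 100% = DMSO carrier and 0% = 500 nM PU-H71 HSP90 inhibitor; lower value means stronger loss of Her2 protein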
FXIa inh mix: blocks human factor XIa in pooled compound mixtures; purified FXIa, fluorogenic substrate; 0.19% of 62,000 active; P03951; inhibition, % at 5 µM;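 further: each value is inhibition by a whole ten-compound pool holding the compound; 0% = enzyme with no mixture and 100% = wells lacking enzyme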
JNK3 blocker: blocks human JNK3 kinase activity; P53779; purified JNK3 kinase activity, HTS; inhibition, % at 8 µM; 0.61% of 60,000 active; AID 746; in the data active means inhibition above about 17%;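 further: 0% = DMSO and 100% = reference inhibitor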
M1 agonist: activates the M1 muscarinic receptor; 3% of 64,000 active; CHO-M1 cells, Fluo-4 calcium fluorescence, agonist mode; active compounds read high; B-score at 10 µM; AID 626;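 active means fluorescence rise, raw or as B-score row- and column-corrected plate score, outside the 99.7% band of its plate's samples, either direction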
FXIIa mix inh: inhibitors of human coagulation factor XIIa, pooled mixtures | purified FXIIa, fluorogenic substrate | inhibition, % at 5 µM | 0.2% of 62,000 active;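 further: 0% = enzyme without compound and 100% = no enzyme blank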
M1 antag conf: M1 muscarinic receptor (rat) antagonism, confirmed; CHO-M1 cells, Fluo-4 calcium, ACh EC80 antagonism; active compounds read low; 43% of 1,700 active; shares compounds with M1 antagonist; AID 677; calcium response (max-min fluorescence) at 10 µM;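 active means calcium response below the same-plate mean of wells given acetylcholine alone at its 80%-effect dose, minus 3 SD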;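 further: raw fluorescence intensity difference in arbitrary instrument units and not normalized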
mGluR4 antag: mGluR4 (human) activity, M1 antagonist secondary assay | 0.9% of 1,700 active | fluorescence response (max-min) at 10 µM | CHO-mGluR4 calcium flux, Fluo-4 fluorescence, glutamate EC80; active compounds read low | shares compounds with M1 antagonist;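 active means fluorescence response below the plate's average for near-maximal glutamate wells, less 3 SD of those wells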;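 further: raw unnormalized fluorescence span taken in the window right after glutamate addition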
* marks the source's active call; other numbers are inactive results; . = no result shown. Most compounds without a hit are left out; they make up all but 6.9% or so of the library. Unless noted, no stated cut-off is given here; in the data, active means inhibition above about 20% (passing the limit was not always enough); inactive means the rest.

SMILES	M1 antagonist	Her2 expr inh	FXIa inh mix	JNK3 blocker	M1 agonist	FXIIa mix inh	M1 antag conf	mGluR4 antag
CC1CCc2nc(NC(=O)CN3CCOCC3)sc2C1 (stereo not given)	-4*	119	0	1	0.92	-1	666	198
CCc1cc2c(NCCO)ncnc2s1	-0.66	79	4	1	0.87	-3	.	.
CCN(CC)CCOC(=O)C(c1ccccc1)c1ccccc1	-13*	65	4	4	0.14	1	19*	240
CCCOC(=O)C1=C(C)NC2=C(C(=O)CCC2)C1c1ccc(N(C)C)cc1 (stereo not given)	-8.2*	148	6	0	-1.5	-19	248*	253
CCOc1ccccc1-n1c(SCC(=O)NC2CCCC2)nnc1-c1ccoc1C	0.48	97	4	0	0.29	5	.	.
c1ccc(CN2C3=NCCCN3c3ccccc32)cc1	-0.24	102	-3	3	-0.37	-4	.	.
O=C(COc1ccc2ccccc2c1CN1CCOCC1)N1CCc2ccccc21	-2.1*	40	2	0	-0.013	-2	336*	226
CCN1CCN(Cc2ccc(NC(=O)CC3Oc4ccc(C)cc4NC3=O)cc2)CC1 (stereo not given)	-3.9*	103	5	-1	-0.37	-7	335*	221
CCNc1ccc(C(=O)OCC)cc1NC(=O)c1cccc(S(=O)(=O)N2CCOCC2)c1	1.6	85	4	-4	0.089	11	.	.
CC1CCc2cc(F)ccc2N1C(=O)CSc1nnc(-c2cccs2)n1C (stereo not given)	-6.1*	93	5	7	-0.57	-5	545	181
Cn1c(C(O)c2ccccc2)nc(Cl)c1Cl (stereo not given)	-0.007	152	-8	-2	0.6	15	.	.
CCOc1ccc(Nc2nc(Cc3nnc(SCC(=O)NCC4CCCO4)n3C)cs2)cc1 (stereo not given)	-0.4	142	-1	-7	-0.82	-12	.	.
CC1CCc2sc3ncnc(N4CCOCC4)c3c2C1 (stereo not given)	0.11	153	0	-1	1.1	10	.	.
CCOC(=O)c1nnn(-c2nonc2NC(C)=O)c1C	-0.9*	83	1	2	-0.32	17	574*	178
CS(=O)(=O)N1CCN(C(=O)C2c3ccccc3Oc3ccccc32)CC1	-2.2*	90	3	7	-0.28	6	365*	200
Cn1c(C(C#N)C2=C(Cl)C(=O)N(c3ccccc3)C2=O)nc2ccccc21 (stereo not given)	-0.52	102	6	-1	0.63	2	.	.
Cc1onc(-c2c(F)cccc2Cl)c1C(=O)N1CCc2ccccc2C1	-3.2*	106	4	-4	0.36	8	517	233
Cn1c(=O)cc(SCC(=O)Nc2ccccn2)c2ccccc21	0.42	75	0	10	0.25	13	.	.
Cc1cccc(C2Nc3ccccc3C(=O)N2CCc2ccccc2)n1 (stereo not given)	-11*	115	-9	2	-0.64	4	554	212
CCOC(=O)C1=C(C)OC(N)=C(C#N)C1c1cc2c(cc1Br)OCO2 (stereo not given)	-1.9*	82	6	0	-0.73	9	417*	208
O=C(OCCN1CCCCC1)c1ccccc1Cl	-2.6*	102	-5	-3	-0.096	3	543	230
Cc1nc(SCC(=O)c2ccccc2)c(C#N)c(-c2ccco2)c1C(=O)NCc1ccco1	0.28	111	.	12	1.1	.	.	.
Cn1c(Cc2ccccc2)nnc1SCC(=O)c1ccc(Br)s1	-1.7*	103	3	11	-0.017	-19	461*	257
COc1ccc(C(=O)Nn2c(SCC(=O)NCC3CCCO3)nc3ccccc3c2=O)cc1 (stereo not given)	-6.9*	98	17	2	-0.79	2	575	229
Cc1cc(NC(=O)CC(CN(C)S(=O)(=O)c2ccccc2)c2ccccc2)no1 (stereo not given)	0.47	80	5	3	-0.022	11	.	.
CCn1c(=O)cc(SCC(=O)N2CCN(C3CCCCC3)CC2)c2ccccc21	-5.1*	85	4	.	-1.1	1	256*	226
Cc1[nH]nc2c1C(c1cn[nH]c1-c1ccc(F)cc1)C(C#N)=C(N)O2 (stereo not given)	-0.7	81	-2	-1	-0.56	-13	.	.
